HCV inh – inhibitors of hepatitis C virus infection; AID 651820; Huh7.5.1 HCVcc-Cre infection, luciferase reporter, 44 h; 3.4% of 340,000 active; Potency, µM (top dose mostly 41.8 µM), for the others: at the top dose activity change, negative = inhibition, actives largely listed as inhibitors; active = well fitted inhibition curve with a large enough effect; inconclusive = small, poorly fitted or top-dose-only effect, or another doubt; inactive = no such curve, though single readings can be large or run the other way; note: potency is the fitted concentration of half-maximal effect
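Infectious HCVcc-Cre (~0.5 moi) was added to cells just after compound, with cells seeded 4 h earlier at 1,000 per well. Luciferase activity after 44 h culture reported infection; substrate was incubated 15 min at room temperature before reading.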
Vaccinia mCherry – inhibitors of vaccinia virus infection (mCherry reporter signal); Potency, µM (highest dose often 36.5 µM), for inactives: at the top dose activity change, negative = inhibition, hits mostly inhibitors; 0.63% of 310,000 active; Vaccinia virus mCherry reporter infection, fluorescence; calls by dose curve; tested in A549 cells; note: potency is the fitted concentration of half-maximal effect; nearly all actives have a fitted effect of over 35% in size
Marburg entry inh – Marburg virus entry inhibition; Potency, µM (doses to about 37.8 µM), inactives show top-dose activity change, negative = inhibition, usual class: inhibitors; 1.8% of 300,000 active; Marburg virus pseudotyped entry inhibition, cell reporter; calls by dose curve; tested in HEK293 cells; note: potency is the fitted concentration of half-maximal effect
LASV entry inh – inhibitors of Lassa virus binding or cell entry | Lassa virus pseudotype entry inhibition, cell reporter | Potency, µM (titrated, usually from 37.9 µM), without a hit: at the top dose activity change, negative = inhibition, usual class: inhibitors | 1.2% of 300,000 active | AID 540256; calls by dose curve; tested in HEK293 cells; note: potency is the fitted concentration of half-maximal effect; nearly all actives have a fitted effect of over 50% in size
HCMV antiviral – human cytomegalovirus inhibition | HFF cells, HCMV-luciferase reporter, 72 h; hits give low values | 4.5% of 410,000 active | activity change, negative = inhibition, % at 57.5 µM; in the data active = activity change below about -60%; inconclusive = no clear call, values can overlap the other calls; inactive = above about -39%
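Human foreskin fibroblasts infected with luciferase-reporter HCMV at MOI 1 PFU/cell, compounds at two doses. Luciferase measured 72 h post infection; normalized to buffer-only basal and Salinomycin (10uM) controls.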
VACV Venus inh – vaccinia inhibition (Venus reporter) | Potency, µM (highest dose often 36.5 µM), for the others: at the top dose activity change, negative = inhibition, actives largely listed as inhibitors | Vaccinia virus Venus reporter expression, fluorescence | 0.46% of 330,000 active; calls by dose curve; tested in A549 cells; note: potency is the fitted concentration of half-maximal effect; nearly all actives have a fitted effect of over 30% in size
* hit, by the source's call; [ ] = another dose, or the depositor's remark. In the library only some 7.8% were active in any assay of this set; here they are far more common. % is set by controls: 0 for no effect and ±100 for the full control effect.

How did Cc1ccc2nc(C3CCCCC3)c(Cc3ccsc3)n2c1 do in these assays?
Vaccinia mCherry: -14%; HCMV antiviral: -6; VACV Venus inh: -15%

What do the screens show for `O=C(CCl)N(C/C=C/c1ccccc1)c1ccc2c(c1)OCCO2`?
HCV inh: 2.2µM*; Vaccinia mCherry: -6%; Marburg entry inh: 17%[46.1 µM]; LASV entry inh: inconclusive; HCMV antiviral: 58; VACV Venus inh: -25%

How did COCCCN=C1NN=C(c2cc(C)n(-c3ccccc3F)c2C)CS1 do in these assays?
HCV inh: inconclusive; Marburg entry inh: 2.1µM*; LASV entry inh: 15µM*; HCMV antiviral: inconclusive

Results for O=C(CCCn1c2ccccc2c(=O)c2ccccc21)Nc1cccc(Cl)c1 ?
Vaccinia mCherry: -25%; LASV entry inh: inconclusive; HCMV antiviral: -67*; VACV Venus inh: -16%

What do the screens show for `CCOc1ccccc1NC(=S)N(CCCN1CCOCC1)Cc1cn(C)c2ccccc12`?
HCV inh: inconclusive; Vaccinia mCherry: -25%; Marburg entry inh: inconclusive; LASV entry inh: inconclusive; HCMV antiviral: inconclusive; VACV Venus inh: -27%

How did COc1ccc(Cn2ccc3nc(C)c(C(=O)NCc4ccc(SC)cc4)cc3c2=O)cc1 do in these assays?
Vaccinia mCherry: -26%; LASV entry inh: -6%[46.1 µM]; HCMV antiviral: -2; VACV Venus inh: -30%

How did CC(=O)Nc1ccc(Nc2nc(C(F)(F)F)nc3c2nnn3Cc2ccccc2Cl)cc1 do in these assays?
HCV inh: inconclusive; Vaccinia mCherry: inconclusive; Marburg entry inh: -28%[46.1 µM]; LASV entry inh: -5%[46.1 µM]; HCMV antiviral: -72*; VACV Venus inh: -21%

Results for CN(Cc1ccccc1)S(=O)(=O)c1nnc(NC(=O)c2ccccc2Cl)s1 ?
Vaccinia mCherry: -11%; LASV entry inh: 4%[46.1 µM]; HCMV antiviral: 32; VACV Venus inh: -8%

What do the screens show for `COc1ccc(-n2c(=O)c3sc4ccccc4c3n(CC(=O)NCc3ccccc3)c2=O)cc1`?
Vaccinia mCherry: -6%; Marburg entry inh: -2%[46.1 µM]; LASV entry inh: -5%[46.1 µM]; HCMV antiviral: -105*; VACV Venus inh: 2%

Results for CCC(=O)N1N=C(c2cccs2)CC1c1ccc(C)cc1 (stereo not given) ?
HCV inh: -15%; HCMV antiviral: 21

How did CCOC(=O)C1CCCN(CC(=O)Nc2ccc(C(=O)Nc3ccccc3OC)cc2)C1 (stereo not given) do in these assays?
HCV inh: 11µM*; Vaccinia mCherry: -1%; Marburg entry inh: inconclusive; LASV entry inh: 0%; HCMV antiviral: -20; VACV Venus inh: -13%

What do the screens show for `CN(Cc1cccs1)C(=O)c1ccc(S(=O)(=O)NCc2ccco2)cc1`?
HCV inh: 7%; HCMV antiviral: -18

How did Cc1ccc(O)c(C(=O)c2cnc3c(c2)COc2ccc(C)cc2-3)c1 do in these assays?
HCV inh: inconclusive; Marburg entry inh: inconclusive; LASV entry inh: -6%; HCMV antiviral: -27; VACV Venus inh: -13%

Results for Cc1cc(C(=O)COC(=O)c2ccc(N)c([N+](=O)[O-])c2)c(C)n1-c1ccc2c(c1)OCO2 ?
HCV inh: 2µM*; Marburg entry inh: -29%; LASV entry inh: -5%; HCMV antiviral: -74*

How did CCN(C)C(=O)C1=COC2=NC(=O)N(Cc3ccccc3)CCN12 do in these assays?
HCMV antiviral: -3

How did O=S1(=O)NC[C@]23C[C@H](c4ccc(F)cc4)[C@@H](C[C@@H]21)O3 do in these assays?
HCV inh: 11%; Vaccinia mCherry: inactive; HCMV antiviral: -102*; VACV Venus inh: -2%

How did Cc1ccc(C(=O)N2CCN(c3ccc(NC(=O)c4ccc(Br)o4)cc3)CC2)cc1 do in these assays?
HCV inh: 10µM*; Vaccinia mCherry: inconclusive; Marburg entry inh: inconclusive; LASV entry inh: inconclusive; HCMV antiviral: inconclusive; VACV Venus inh: -23%

Results for N#C/C(=N\Nc1cccc(C(F)(F)F)c1)C(=O)c1ccsc1 ?
HCV inh: inconclusive; HCMV antiviral: -97*

What do the screens show for `COc1ccccc1Cc1nc2ccccc2nc1SCC(=O)NCc1ccc(C)cc1`?
Vaccinia mCherry: 2%; LASV entry inh: 11%[46.1 µM]; HCMV antiviral: 17; VACV Venus inh: -6%

Results for COC(=O)c1c(-c2ccc(OC)c(OC)c2)csc1N ?
HCV inh: 19%; Vaccinia mCherry: -2%; Marburg entry inh: 0%; LASV entry inh: 6%; HCMV antiviral: 19; VACV Venus inh: 3%

How did COc1cc2nc(N3CCN(C)CC3)nc(NC(C)C)c2cc1OC do in these assays?
Vaccinia mCherry: -7%; VACV Venus inh: -24%

How did CC1CCCN(CCCNC(=O)c2cc(Sc3ccc(F)cc3)nc3ccccc23)C1 (stereo not given) do in these assays?
Vaccinia mCherry: -28%; LASV entry inh: -17%[46.1 µM]; HCMV antiviral: -71*; VACV Venus inh: -28%

What do the screens show for `COc1cc2c(cc1OC)C(C1C(=O)CC(C)(C)CC1=O)N(C(=O)CCl)CC2` (stereo not given)?
HCV inh: 4%; Vaccinia mCherry: -2%; Marburg entry inh: inconclusive; LASV entry inh: inconclusive; HCMV antiviral: -39; VACV Venus inh: inactive

Results for CCOCC(=O)N1CCN(c2cccc(Cl)c2)CC1 ?
HCV inh: -1%; Vaccinia mCherry: -10%; Marburg entry inh: inconclusive; LASV entry inh: 9%; HCMV antiviral: inconclusive; VACV Venus inh: -5%

How did Cc1ccccc1N1CCN(C(=O)c2cc(-c3ccccc3)nc3c2cnn3C(C)C)CC1 do in these assays?
Vaccinia mCherry: inactive; HCMV antiviral: -13; VACV Venus inh: -14%

How did CN(C(=S)NC(=O)C12CC3CC(CC(C3)C1)C2)c1ccc(O)cc1 do in these assays?
HCV inh: 10%; HCMV antiviral: -61*

How did COc1ccc(-c2cccc(C3CC=CC4C3C(=O)N(Cc3ccccc3)C4c3ccc(C(F)(F)F)cc3)c2)cc1 (stereo not given) do in these assays?
HCV inh: -6%; Vaccinia mCherry: -4%; HCMV antiviral: -67*; VACV Venus inh: -10%

Results for Cc1c(C(=O)N2CCCC2)sc2ncnc(NCCc3ccccn3)c12 ?
Vaccinia mCherry: -13%; VACV Venus inh: -8%

Results for CCOc1cccc(N2CCN(CCNC(=O)Nc3ccc(C)cc3)CC2)c1C ?
HCV inh: 13µM*; HCMV antiviral: 4

Assay outcomes as filed in PubChem BioAssay.
